Screening results as filed in PubChem.
D3 antag: qHTS of D3 Dopamine Receptor Antagonist: qHTS; 360,000 tested, 2.5% active; max response, negative = inhibition, %; D3R cells, DiscoveRx beta-arrestin luminescence, antagonist mode; stronger effect = lower value; D(3) dopamine receptor (Homo sapiens), P35462; in the data active = max response below about -50%; inconclusive = no clear call, values can overlap the other calls; note: % is set by controls: 0 for no effect and ±100 for the full control effect
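Cells expressing the human receptor were seeded at 1500 cells/well, incubated overnight at 37 degrees C in 5% CO2, then exposed to library compounds with dopamine controls for 90 minutes at 37 degrees C before luminescent detection.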
ClpP mod: qHTS Assay for Activators of ClpP. ATP-dependent Clp protease proteolytic subunit (Bacillus subtilis (strain 168)), P80244. purified B. subtilis ClpP, FRET peptide cleavage, 20 min. Potency, µM (top dose mostly 57.5 µM), without a hit: at the highest dose activity change, negative = active. 340,000 tested, 1.9% active. AID 651965, 2013; active = well fitted falling curve with a large enough effect; inconclusive = small, poorly fitted or top-dose-only effect; inactive = no such curve, though single readings can be large or run the other way; note: potency is the fitted concentration of half-maximal effect; the source files actives as falling curves though it sought activators and does not explain the sign; nearly all actives have a fitted effect of over 65% in size
Target sequence (P80244 whole entry, looked up): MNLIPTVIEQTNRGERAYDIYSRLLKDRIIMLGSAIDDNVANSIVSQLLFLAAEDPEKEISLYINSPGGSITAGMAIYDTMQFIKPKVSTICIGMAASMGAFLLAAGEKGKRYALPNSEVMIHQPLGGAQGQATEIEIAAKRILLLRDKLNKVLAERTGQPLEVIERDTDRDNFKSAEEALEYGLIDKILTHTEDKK
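Buffer: 100 mM Tris/HCl pH8, 100 mM KCl, 0.05% low protease BSA, 2.5% glycerol, 0.01% Tween-20. ClpP 10 microg/mL final; 20 min RT; delta FRET normalized to ADEP and DMSO controls.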
TDP1 cell noCPT: qHTS for Inhibitors of human tyrosyl-DNA phosphodiesterase 1 (TDP1): qHTS in cells in absence of CPT; DT40 Tdp1-/- hTDP1 cells, no CPT, ATP luminescence, 48 h; Potency, µM (titrated, usually from 46.2 µM), inactives show at the top dose activity change, negative = growth inhibition, usual class: inhibitors; 420,000 tested, 15% active; AID 686978, 2013; note: potency is the fitted concentration of half-maximal effect; % is set by controls: 0 for no effect and ±100 for the full control effect; nearly all actives have a fitted effect of over 55% in size
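Growth of hTDP1-complemented DT40 Tdp1-knockout cells is measured by ATP luminescence after at least 48 hr compound exposure at 37 °C, with DMSO substituting for the 20 nM CPT used in the parallel screen.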
IL-1B inflam inh: qHTS for Inhibitors of Inflammasome Signaling: IL-1-beta AlphaLISA Primary Screen; THP-1 LPS/ATP IL-1B secretion, AlphaLISA, 16 h; stronger effect = lower value; activity change, % at 57.5 µM; 360,000 tested, 4.7% active; AID 743279, 2014; in the data active = activity change below about -50%; inconclusive = mostly about -30% to -49%; note: % is set by controls: 0 for no effect and ±100 for the full control effect
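Secreted IL-1B measured by AlphaLISA bead assay after 16 h compound exposure of THP-1 cells; compounds (final up to 57.5 uM) added 1 h before LPS (250 ng/mL) and ATP (1.25 mM) stimulation; lower signal means less secretion.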
DRD3 agonist: qHTS of D3 Dopamine Receptor Agonist: qHTS; D(3) dopamine receptor (Homo sapiens), P35462; D3R DiscoveRx beta-arrestin cells, luminescence, 90 min; max activation, %; 410,000 tested, 0.58% active; in the data active = max activation above about 30%; note: 0% is about no effect
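Agonist-mode cell screen: cells plated at 1500/well and incubated overnight at 37 °C, then exposed to library compounds for 90 min at 37 °C. Detection reagent was added for 30–60 min at room temperature, and luminescence was read.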
DT40 TDP1 CPT: qHTS for Inhibitors of human tyrosyl-DNA phosphodiesterase 1 (TDP1): qHTS in cells in presence of CPT | 420,000 tested, 12% active | AID 686979, 2013 | Potency, µM (highest dose often 46.2 µM), for the others: at the top dose activity change, negative = growth inhibition, usual class: inhibitors | chicken DT40 Tdp1-/-;hTDP1 cells + 20 nM CPT, ATP luminescence, 48 h; note: potency is the fitted concentration of half-maximal effect; % is set by controls: 0 for no effect and ±100 for the full control effect; nearly all actives have a fitted effect of over 55% in size
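Cell growth measured by CellTiter-Glo luminescence after a minimum 48 h, 37 C compound exposure with 20 nM CPT in Tdp1-knockout DT40 cells stably expressing hTDP1, seeded 400/well; qHTS titration format.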
* = called active by the depositor; ? = inconclusive; . = not tested or not shown. Only some compounds are listed: those with a hit (about 21% of all), similar ones and a draw of the others. Unless noted, calls come from the whole dose curve; as a rule, active = well fitted inhibition curve with a large enough effect; inconclusive = small, poorly fitted or top-dose-only effect; inactive = flat fitted curve, though single readings scatter.

SMILES	D3 antag	ClpP mod	TDP1 cell noCPT	IL-1B inflam inh	DRD3 agonist	DT40 TDP1 CPT
COc1ccc(-c2cc(C(F)(F)F)nc(SCC(=O)NC(C)c3ccccc3)n2)cc1 (stereo not drawn)	.	4%	15µM*	.	-10	?
O=[N+]([O-])c1ccc(/C=N/Nc2ccc3ccccc3c2)o1	-89*	-2%	-30%	-9	-19	?
Cn1nc(C(C)(C)C)cc1C(=O)N1CCCCC1c1cc(C(=O)Nc2cccc(C#N)c2)no1 (stereo not drawn)	38	2%	16µM*	7	8	21µM*
CCOC(=O)C1(Cc2cccc(OC)c2)CCCN(Cc2nccn2CC)C1 (stereo not drawn)	-13	.	13µM*	-4	-4	15µM*
O=C(O)c1ccc(Nc2nc3ccccc3nc2NS(=O)(=O)c2cccs2)cc1	-5	?	15%	4	5	-12%
CN1CCN(c2nc(-c3cccnc3)nc3ccccc23)CC1	?	25µM*	-23%	?	1	2%
CC(Oc1cccc2ccccc12)C(=O)N/N=C/c1cccnc1 (stereo not drawn)	-19	1%	4%	0	-3	-11%
CC(C)(CNC(=O)c1ccc(NS(=O)(=O)c2ccc(Br)cc2)cc1)N1CCOCC1	-11	1%	-28%	15	-16	-24%
Cc1ccc(C(=O)C(OC(=O)CNC(=O)COc2ccccc2C)c2ccccc2)cc1 (stereo not drawn)	.	1%	-12%	.	.	0%
COc1ccccc1CNC(=O)C1(C)CCN1C(=O)C1(c2ccccc2)CC1 (stereo not drawn)	-58*	-1%	26µM*	-26	-3	16µM*
O=S1(=O)[C@H]2C[C@H](CO)O[C@@]2(CO)CN1Cc1ccc(-c2cccc(Cl)c2)cc1	19	-1%	?	-6	9	21µM*
COc1ccc(-c2onc(C)c2C)cc1S(=O)(=O)N1c2ccccc2CC1C (stereo not drawn)	.	0%	?	.	-7	23µM*
Cc1ccc(C)c(NC(=O)C2CCCN(S(=O)(=O)c3cccc4nsnc34)C2)c1 (stereo not drawn)	.	0%	26µM*	.	-5	-31%
COc1ccccc1N1CCN(C(=O)c2oc3ccccc3c2N)CC1	.	?	?	.	-4	?
COc1ccc(-c2ccc(N3C(c4ccsc4)=Cc4ccc(F)cc4C3c3c[nH]c4ccccc34)cc2)cc1 (stereo not drawn)	-14	4%	18µM*	32	2	?
CCOc1ccccc1N1CCN(C(=O)c2ccccc2SCC(=O)N2CCCC2)CC1	14	?	?	0	-1	?
CC(C)c1c(C(=O)N(C)C2CCN(C)CC2)cnn1-c1nccc(-c2ccco2)n1	.	.	-10%	.	.	10%
O=C(Nc1ccnc(-c2ccncc2)n1)C1CC1	16	.	-20%	35	2	3%
O=C(NC1CCCCC1)c1cccc(OCc2ccccc2)c1	-8	-3%	?	-74*	-7	?
COc1ccc(CCNC(=O)c2ccc3c(c2)N(Cc2cc(C)ccc2C)C(=O)c2ccccc2S3=O)cc1OC (stereo not drawn)	.	-6%	5.8µM*	.	-4	9.2µM*
N#Cc1cccc(NC(=O)COC(=O)CCc2nc3ccccc3c(=O)[nH]2)c1	7	.	-6%	4	2	4%
CC(C)[C@H]1C(=O)Nc2ccccc2N1C(=O)N[C@@H](Cc1ccccc1)C(=O)N[C@@H](Cc1ccccc1)C(=O)O	-7	-1%	-23%	18	14	-1%
